The target of test [1] is Glucocorticoid receptor (Homo sapiens) (UniProt P04150). The experiment in a line: GR-EFC Redistribution (AID 451; calls by dose curve; also: potency is read from the fitted curve at half-maximal effect). The settings on record: CHO-K1 GR-EFC translocation, beta-gal luminescence, 2 h. Put shortly: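 Translocation of GR-ED fusion to nuclear EA restores b-gal, read by luminescence after 1 h room-temperature detection. Engineered CHO-K1 biosensor cells, 1,000/well, exposed 2 h at 37 C to titrations up to 46 uM final.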
Chain of Glucocorticoid receptor (Homo sapiens) (P04150 whole entry, looked up, the tested form may be a part): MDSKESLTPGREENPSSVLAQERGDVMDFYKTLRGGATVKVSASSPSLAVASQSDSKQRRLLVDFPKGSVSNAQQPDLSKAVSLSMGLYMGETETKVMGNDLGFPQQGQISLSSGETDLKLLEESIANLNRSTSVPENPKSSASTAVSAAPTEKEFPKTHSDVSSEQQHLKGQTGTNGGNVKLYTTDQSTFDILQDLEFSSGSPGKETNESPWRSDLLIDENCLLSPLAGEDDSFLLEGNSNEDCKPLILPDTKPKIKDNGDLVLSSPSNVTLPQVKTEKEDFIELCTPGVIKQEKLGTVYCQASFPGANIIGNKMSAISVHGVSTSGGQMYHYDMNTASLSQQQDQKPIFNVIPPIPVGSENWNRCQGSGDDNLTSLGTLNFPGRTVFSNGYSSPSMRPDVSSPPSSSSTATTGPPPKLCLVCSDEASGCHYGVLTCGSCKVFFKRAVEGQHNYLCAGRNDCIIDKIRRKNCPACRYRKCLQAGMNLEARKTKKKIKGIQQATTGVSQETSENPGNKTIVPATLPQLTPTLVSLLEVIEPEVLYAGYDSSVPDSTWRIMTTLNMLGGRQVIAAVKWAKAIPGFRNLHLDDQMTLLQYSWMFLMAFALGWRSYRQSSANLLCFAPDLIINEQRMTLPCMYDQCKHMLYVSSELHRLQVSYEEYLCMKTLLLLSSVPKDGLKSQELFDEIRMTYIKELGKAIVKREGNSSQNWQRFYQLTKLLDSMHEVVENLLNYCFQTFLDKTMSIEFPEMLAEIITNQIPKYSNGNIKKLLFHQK

The target in test [2] is 3',5'-cyclic-AMP phosphodiesterase 4B (Homo sapiens) (UniProt Q07343). Description: qHTS Assay for Inhibitors of PDE-IV (AID 607; active = well fitted activation curve with a large enough effect in the main read-out, with a control signal flat, not every such curve was filed as active; also: % of control where 0% means no effect). An outline of the steps: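 The readout is membrane depolarisation from a cAMP-sensing CNG channel, detected with a potential dye at ex 535/em 590. Cells were HEK293-derived (endogenous PDE-IV) at 1000 cells/well, titrated up to 22.9 uM final.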
Chain of 3',5'-cyclic-AMP phosphodiesterase 4B (Homo sapiens) (Q07343 whole entry, looked up): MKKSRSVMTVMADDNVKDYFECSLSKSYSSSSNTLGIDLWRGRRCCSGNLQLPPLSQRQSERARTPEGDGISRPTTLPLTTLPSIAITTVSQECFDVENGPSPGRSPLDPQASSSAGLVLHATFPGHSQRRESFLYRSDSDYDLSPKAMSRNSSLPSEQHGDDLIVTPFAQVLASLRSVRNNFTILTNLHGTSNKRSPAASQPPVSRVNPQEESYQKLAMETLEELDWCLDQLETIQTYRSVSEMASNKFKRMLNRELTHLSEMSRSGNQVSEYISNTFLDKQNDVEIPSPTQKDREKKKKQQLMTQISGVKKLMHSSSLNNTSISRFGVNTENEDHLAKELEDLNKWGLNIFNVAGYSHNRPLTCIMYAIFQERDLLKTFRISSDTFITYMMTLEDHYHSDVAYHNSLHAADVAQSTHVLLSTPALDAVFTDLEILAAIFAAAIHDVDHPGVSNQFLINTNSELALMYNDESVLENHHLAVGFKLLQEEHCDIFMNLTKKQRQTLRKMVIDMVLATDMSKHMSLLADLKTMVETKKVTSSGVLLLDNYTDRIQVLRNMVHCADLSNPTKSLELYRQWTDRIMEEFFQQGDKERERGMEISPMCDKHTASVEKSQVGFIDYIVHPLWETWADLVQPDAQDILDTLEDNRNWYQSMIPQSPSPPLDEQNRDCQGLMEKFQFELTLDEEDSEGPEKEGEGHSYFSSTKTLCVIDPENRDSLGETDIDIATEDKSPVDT

The target in test [3] is Cytochrome P450 3A4 (Homo sapiens) (UniProt P08684). The experiment in a line: qHTS Assay for Activators of Cytochrome P450 3A4 (AID 885). Also: nearly all actives have a fitted effect of over 65% in size. Put shortly: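 Steps: enzyme/substrate mix dispensed; compound added, 10 min RT; NADPH regeneration solution added, 60 min RT; luciferin detection buffer stops reaction; 20 min later luminescence measured.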
Chain of Cytochrome P450 3A4 (Homo sapiens) (P08684 whole entry, looked up): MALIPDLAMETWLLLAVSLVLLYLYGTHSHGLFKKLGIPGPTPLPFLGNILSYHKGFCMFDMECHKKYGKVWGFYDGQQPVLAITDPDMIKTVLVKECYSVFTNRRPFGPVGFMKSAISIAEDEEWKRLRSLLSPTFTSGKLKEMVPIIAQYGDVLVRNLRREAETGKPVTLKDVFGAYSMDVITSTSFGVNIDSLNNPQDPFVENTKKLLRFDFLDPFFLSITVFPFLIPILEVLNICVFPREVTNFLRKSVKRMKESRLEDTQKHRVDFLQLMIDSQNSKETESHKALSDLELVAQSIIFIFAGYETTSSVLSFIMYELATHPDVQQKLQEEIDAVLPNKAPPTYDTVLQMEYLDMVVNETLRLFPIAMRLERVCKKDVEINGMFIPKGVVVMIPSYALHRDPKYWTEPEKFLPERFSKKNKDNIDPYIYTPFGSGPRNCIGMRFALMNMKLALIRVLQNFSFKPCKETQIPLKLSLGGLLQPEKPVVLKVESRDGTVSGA
(qHTS replaces the single test concentration by a dilution series.)

A short description of test [4]: qHTS Assay for Lipid Storage Modulators (AID 1519; calls by dose curve). The settings on record: Drosophila S3 cells, BODIPY lipid droplet/cell ratio, laser cytometry, cells loaded with oleic acid; for activity change, negative = inhibition: at 57.5 µM (top of the series). An outline of the steps:
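Cells seeded at 5,000 per well were treated with compounds over a concentration series and loaded with oleic acid (400 uM, as added). Lipid droplet fluorescence (488 nm excitation, 500-530 nm channel) was read by laser-scanning cytometry and normalized to 20 uM Triacsin C.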

The target of test [5] is DNA dC->dU-editing enzyme APOBEC-3G (Homo sapiens) (UniProt Q9HC16). Description: qHTS for inhibitors of Vif-A3G interactions: Validation (AID 588379). Also: 0% is about no effect. Put shortly:
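HeLa cells stably expressing Vif and A3G-eYFP, 700 cells/well, incubated overnight at 37 deg C, then exposed to compound overnight at 37 deg C. Inhibition of Vif-mediated degradation read as increased yellow fluorescence (Ex 488/Em 500-530) by laser-scanning cytometry.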

Test [6] has as its system Zika virus NS2B-NS3 protease. The experiment in a line: Primary screen GU AMC qHTS for Zika virus inhibitors (AID 1347154).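 Also: 0% = no-inhibitor control and -100% = no-enzyme control; nearly all actives have a fitted effect of over 70% in size.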 An outline of the steps:
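Fluorogenic AMC-substrate cleavage by noncovalent NS2B-NS3 protease complex (25 nM, pH 8.0 Tris buffer with Tween 20) followed for 15 minutes at room temperature (~20% conversion). Percent inhibition from ex340/em450 signal change, fitted by 4-parameter Hill equation.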

Test [7] in a line: Primary qHTS for small molecule stabilizers of the endoplasmic reticulum resident proteome: Secreted ER Calcium Modulated Protein (SERCaMP) assay (AID 1508630). Also: % is scaled to controls: 0 for no effect and ±100 for the full control effect. An outline of the steps:
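GLuc-SERCaMP-expressing SH-SY5Y cells, pretreated 16 h with compound, are challenged with thapsigargin to empty ER calcium stores; after 4 h, coelenterazine is added directly to the medium and luminescence is imaged.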

The target of test [8] is Glucocorticoid receptor (Homo sapiens) (UniProt P04150). Description: GR-GFP Redistribution (AID 450;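 active = compounds whose dose series gives a full or clear partial fitted curve of increased nuclear translocation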; also: potency is read from the fitted curve at half-maximal effect). Conditions: U2OS GR-GFP nuclear translocation, laser cytometry, 2 h.
In test [9] the target is Cytochrome P450 1A2 (Homo sapiens) (UniProt P05177). Description: p450-cyp1a2 (AID 410; calls by dose curve; also: potency is read from the fitted curve at half-maximal effect;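 as to activity change, negative = inhibition: -100% = full effect of reference inhibitor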). Put shortly: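 Luminescent readout of luciferin formed from Luciferin-ME by human CYP1A2; data normalized against complete inhibition by 57 uM furafylline. Enzyme 20nM, substrate 100uM at Km, 100mM KPO4 buffer, 60 min reaction at room temperature.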
Chain of Cytochrome P450 1A2 (Homo sapiens) (P05177 whole entry, looked up): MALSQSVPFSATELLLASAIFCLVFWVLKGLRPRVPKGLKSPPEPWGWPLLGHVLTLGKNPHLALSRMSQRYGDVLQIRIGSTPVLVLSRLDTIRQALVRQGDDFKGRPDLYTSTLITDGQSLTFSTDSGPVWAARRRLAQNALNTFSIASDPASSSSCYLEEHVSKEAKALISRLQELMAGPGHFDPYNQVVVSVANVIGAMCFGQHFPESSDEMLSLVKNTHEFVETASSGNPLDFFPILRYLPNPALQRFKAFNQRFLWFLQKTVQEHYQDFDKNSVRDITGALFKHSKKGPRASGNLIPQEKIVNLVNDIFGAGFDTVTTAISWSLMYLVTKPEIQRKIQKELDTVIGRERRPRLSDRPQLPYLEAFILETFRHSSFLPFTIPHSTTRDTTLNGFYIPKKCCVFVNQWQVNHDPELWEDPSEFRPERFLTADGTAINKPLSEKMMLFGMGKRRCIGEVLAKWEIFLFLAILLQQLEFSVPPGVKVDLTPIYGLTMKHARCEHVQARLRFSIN
The target in test [10] is Mitogen-activated protein kinase 10 (Mus musculus) (UniProt Q61831). The experiment in a line: JNK3 AlphaScreen Assay (AID 530; active = well fitted curve in either direction with a large enough effect, not every such curve was filed as active;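 also: kinase came from lysate of stimulated human HepG2 cells; signal reports phosphorylation of biotinylated GST-cJun 1-79 at Ser73 with 10 µM ATP; % is scaled to controls: 0 for no effect and ±100 for the full control effect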). Put shortly:
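Compound titrations were preincubated 15 minutes at room temperature with substrate, antibody and pre-activated JNK3-containing HepG2 lysate. Reactions were started with 10 uM ATP and stopped with EDTA-containing bead buffer for AlphaScreen detection.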

Test [11] addresses Pyruvate kinase (Leishmania mexicana) (UniProt Q27686). The experiment in a line: qHTS Validation Assay for Inhibitors of Leishmania Mexicana Pyruvate Kinase (AID 945).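 Also: 0% = DMSO only neutral control wells.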 An outline of the steps: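 qHTS eight-point titrations against 0.2 nM LmPYK (E451W) in imidazole buffer pH 7.2 with 0.5 mM PEP, 0.1 mM ADP; 1 h, room temperature. Readout: PKLight luminescence, normalized to neutral DMSO wells.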

Test [12] addresses Pyruvate kinase PKM (Homo sapiens) (UniProt P14618). Description: qHTS Assay for Activators of Human Muscle Pyruvate Kinase (AID 954; active = well fitted curve in the direction sought with a large enough effect, not every such curve was filed as active;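 also: 0% = uninhibited enzyme and -100% = no enzyme or full thiadiazolimine inhibition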). An outline of the steps:
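Reaction: 0.1 nM purified PKM2 with 0.5 mM phosphoenolpyruvate and 0.1 mM ADP, room temperature, 1 h. Readout: luciferase-based ATP luminescence after stop reagent. Activators judged against a 0.3 nM enzyme column.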

Test [13] deals with alpha-glucosidase (Oryza sativa, rice) (UniProt Q653V4). The experiment in a line: Counterscreen for Glucocerebrosidase Inhibitors: qHTS Assay for Rice alpha-Glucosidase at pH 5.0 (AID 997).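 Also: 0% = full activity with enzyme and -100% = basal without enzyme.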 Put shortly: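 Rice alpha-glucosidase (4 nM final) with 400 uM 4-methylumbelliferyl-alpha-D-glucopyranoside in citrate buffer pH 5.0, 20 min at room temperature, stopped at pH 10; fluorescence 365/440 nm, compounds 0.7 nM–77 uM, AC50 from Hill fits.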
For orientation: The purpose of a counterscreen is to sort out artefacts and off-target activity.

Test [14] has as its target Cytochrome P450 2D6 (Homo sapiens) (UniProt P10635). The experiment in a line: qHTS Assay for Inhibitors and Substrates of Cytochrome P450 2D6 (AID 891). Also: nearly all actives have a fitted effect of over 60% in size. Also: potency is read from the fitted curve at half-maximal effect. An outline of the steps: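 Human CYP2D6 (5 nM) with 30 uM Luciferin-ME EGE (at Km) in 100 mM KPO4, compound preincubated 10 min, then NADPH regeneration system for 60 min at room temperature. Luciferin read by luminescence; normalized to 1.43 uM quinidine.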

For test [15], the target named is Ubiquitin carboxyl-terminal hydrolase 1 (Homo sapiens) (UniProt O94782). The experiment in a line: Inhibitors of USP1/UAF1: Pilot qHTS (AID 504865).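 Also: rhodamine fluorescence freed from ubiquitin-rhodamine substrate followed over time; top concentration of the series differs between compounds; % is scaled to controls: 0 for no effect and ±100 for the full control effect; nearly all actives have a fitted effect of over 35% in size.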 Put shortly:
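Deubiquitinase activity followed as kinetic rhodamine fluorescence release from 150 nM Ub-Rho. 1 nM USP1/UAF1 with compound, after 15 min room-temperature preincubation, in HEPES pH 7.8 buffer containing TCEP, EDTA, BSA and Tween-20.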

The nature of test [16]: AP1 Signaling Pathway (AID 357; active = well fitted curve in either direction with a large enough effect, not every such curve was filed as active;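 also: ME-180 reporter cells stimulated with EGF at its EC50 level; % is scaled to controls: 0 for no effect and ±100 for the full control effect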). Conditions: ME-180 AP-1-bla reporter, EGF-induced, beta-lactamase ratio, 5 h. An outline of the steps:
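AP-1-bla ME-180 cells, Opti-MEM + 0.5% dialyzed FBS, plated overnight 37 °C. Cpd titration + EC50 EGF, 5 h 37 °C. CCF4 2.5 h RT; ex 405, em 460/530 ratio → %activity, AC50.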

Test [17] is described as follows: NFAT Signaling Pathway (AID 444; active = well fitted curve in either direction with a large enough effect, not every such curve was filed as active;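 also: carbachol stimulus at about its EC50 of 1 µM final; % is scaled to controls: 0 for no effect and ±100 for the full control effect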). The settings on record: Jurkat NFAT-bla M1, carbachol, beta-lactamase ratio, 5 h. Put shortly: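 Read-out: CCF4 FRET ratio (460 nm/530 nm) after 1 h RT dye loading, used for %activity and AC50 from titration series. Cells: Jurkat NFAT-β-lactamase/M1 line, treated with compound plus 1 uM carbachol for 5 h, 37 °C.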
Test [18] in a line: Stat Signaling Pathway (AID 446; active = well fitted curve in either direction with a large enough effect, not every such curve was filed as active). Conditions: ME-180 SIE beta-lactamase reporter, IL-6 stimulated, 5 h; at 38 µM (top of the series). Put shortly: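 Screening format detects activators and inhibitors alike: ME-180 SIE-bla cells stimulated at 40 pM IL-6 for 5 hrs with compound, then dual-emission beta-lactamase read at 405 nm excitation.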
Test [19] has as its target Cytochrome P450 3A4 (Homo sapiens) (UniProt P08684). The experiment in a line: qHTS Assay for Inhibitors and Substrates of Cytochrome P450 3A4 (AID 884). Also: potency is read from the fitted curve at half-maximal effect; nearly all actives have a fitted effect of over 50% in size. Put shortly:
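20 nM human CYP3A4 with 25 uM Luciferin-PPXE (at KM) in 200 mM KPO4, preincubated 10 min with compound; NADPH regeneration started a 60 min RT reaction. Luciferin detected by luminescence, normalized to 57 uM ketoconazole as full inhibition.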

The target in test [20] is Cytochrome P450 2C19 (Homo sapiens) (UniProt P33261). The experiment in a line: qHTS Assay for Inhibitors and Substrates of Cytochrome P450 2C19 (AID 899). Also: % is scaled to controls: 0 for no effect and ±100 for the full control effect; nearly all actives have a fitted effect of over 60% in size. An outline of the steps:
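Reactions contain 5nM enzyme, 10uM Luciferin-H EGE (KM) and 50mM KPO4; compound preincubates 10 min at 37C, NADPH regeneration starts turnover for 60 min. Luminescence after detection reagent gives activity.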

[21] abbreviates: measured here: cell count channel max response.
[22] abbreviates: measured here: lipid channel max response.

“And” between values parts separate entries of the source, which are not always exact repeats. Equal entries are not always repeated. Records with an inconclusive call do not appear. The source made the active and inactive calls. Unless noted, calls follow the shape of the dose curve; as a rule, active = well fitted curve in the direction sought with a large enough effect; inconclusive = small, poorly fitted or top-dose-only effect, or another doubt; inactive = no such curve, though single readings can be large; an effect the other way counts as inactive or inconclusive.

Chain of Pyruvate kinase (Leishmania mexicana) (Q27686 2-499 E452W): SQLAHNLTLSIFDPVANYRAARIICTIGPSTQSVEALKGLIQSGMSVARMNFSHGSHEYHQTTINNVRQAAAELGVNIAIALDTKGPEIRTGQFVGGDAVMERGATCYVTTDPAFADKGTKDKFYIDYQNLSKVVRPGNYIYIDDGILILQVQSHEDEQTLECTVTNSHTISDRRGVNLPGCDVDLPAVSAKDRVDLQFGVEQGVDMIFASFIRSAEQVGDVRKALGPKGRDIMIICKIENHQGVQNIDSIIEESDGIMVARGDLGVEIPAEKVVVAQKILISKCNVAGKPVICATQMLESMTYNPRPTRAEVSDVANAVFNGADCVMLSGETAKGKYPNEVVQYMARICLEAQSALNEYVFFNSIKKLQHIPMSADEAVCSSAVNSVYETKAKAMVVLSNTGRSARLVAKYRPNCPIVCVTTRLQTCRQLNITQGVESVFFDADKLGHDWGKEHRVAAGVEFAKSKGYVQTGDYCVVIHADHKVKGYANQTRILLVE
Chain of Pyruvate kinase PKM (Homo sapiens) (P14618 whole entry, looked up): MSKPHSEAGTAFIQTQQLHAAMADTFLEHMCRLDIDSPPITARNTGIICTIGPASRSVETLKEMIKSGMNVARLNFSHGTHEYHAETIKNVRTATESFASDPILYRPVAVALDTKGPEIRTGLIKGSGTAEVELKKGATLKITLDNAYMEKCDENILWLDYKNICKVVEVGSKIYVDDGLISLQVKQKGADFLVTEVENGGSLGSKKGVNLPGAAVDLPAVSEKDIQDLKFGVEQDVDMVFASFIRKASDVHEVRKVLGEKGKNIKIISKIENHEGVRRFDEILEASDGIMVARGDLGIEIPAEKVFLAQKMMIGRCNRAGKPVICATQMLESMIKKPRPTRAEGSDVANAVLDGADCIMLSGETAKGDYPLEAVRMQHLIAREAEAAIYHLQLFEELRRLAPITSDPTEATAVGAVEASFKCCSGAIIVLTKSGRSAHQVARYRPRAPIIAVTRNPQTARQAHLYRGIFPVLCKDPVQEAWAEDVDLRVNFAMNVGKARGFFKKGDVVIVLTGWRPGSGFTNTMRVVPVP
Chain of DNA dC->dU-editing enzyme APOBEC-3G (Homo sapiens) (Q9HC16 whole entry, looked up): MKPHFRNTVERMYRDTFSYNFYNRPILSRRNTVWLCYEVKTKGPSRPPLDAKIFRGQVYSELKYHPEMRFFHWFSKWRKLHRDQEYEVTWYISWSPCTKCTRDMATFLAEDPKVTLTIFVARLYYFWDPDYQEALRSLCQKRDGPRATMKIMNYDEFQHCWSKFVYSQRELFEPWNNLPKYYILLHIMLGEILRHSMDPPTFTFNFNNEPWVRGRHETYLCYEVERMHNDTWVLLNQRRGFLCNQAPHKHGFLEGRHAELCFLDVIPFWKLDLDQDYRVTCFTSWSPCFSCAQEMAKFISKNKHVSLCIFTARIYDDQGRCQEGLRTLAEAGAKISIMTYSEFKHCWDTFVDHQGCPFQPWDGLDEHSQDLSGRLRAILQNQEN
Chain of Cytochrome P450 2D6 (Homo sapiens) (P10635 whole entry, looked up): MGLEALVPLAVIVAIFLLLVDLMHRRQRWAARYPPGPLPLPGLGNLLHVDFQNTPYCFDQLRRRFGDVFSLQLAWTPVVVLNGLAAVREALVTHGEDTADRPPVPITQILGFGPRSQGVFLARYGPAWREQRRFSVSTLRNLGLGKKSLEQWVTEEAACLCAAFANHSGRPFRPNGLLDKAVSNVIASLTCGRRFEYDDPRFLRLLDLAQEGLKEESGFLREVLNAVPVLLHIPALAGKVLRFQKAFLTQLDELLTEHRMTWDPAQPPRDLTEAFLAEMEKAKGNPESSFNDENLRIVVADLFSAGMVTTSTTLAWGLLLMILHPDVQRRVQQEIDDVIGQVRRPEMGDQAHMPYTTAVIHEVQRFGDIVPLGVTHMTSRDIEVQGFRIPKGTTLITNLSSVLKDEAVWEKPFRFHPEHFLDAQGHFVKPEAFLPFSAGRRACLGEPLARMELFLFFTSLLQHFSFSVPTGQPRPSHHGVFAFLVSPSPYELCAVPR
Chain of Cytochrome P450 2C19 (Homo sapiens) (P33261 whole entry, looked up): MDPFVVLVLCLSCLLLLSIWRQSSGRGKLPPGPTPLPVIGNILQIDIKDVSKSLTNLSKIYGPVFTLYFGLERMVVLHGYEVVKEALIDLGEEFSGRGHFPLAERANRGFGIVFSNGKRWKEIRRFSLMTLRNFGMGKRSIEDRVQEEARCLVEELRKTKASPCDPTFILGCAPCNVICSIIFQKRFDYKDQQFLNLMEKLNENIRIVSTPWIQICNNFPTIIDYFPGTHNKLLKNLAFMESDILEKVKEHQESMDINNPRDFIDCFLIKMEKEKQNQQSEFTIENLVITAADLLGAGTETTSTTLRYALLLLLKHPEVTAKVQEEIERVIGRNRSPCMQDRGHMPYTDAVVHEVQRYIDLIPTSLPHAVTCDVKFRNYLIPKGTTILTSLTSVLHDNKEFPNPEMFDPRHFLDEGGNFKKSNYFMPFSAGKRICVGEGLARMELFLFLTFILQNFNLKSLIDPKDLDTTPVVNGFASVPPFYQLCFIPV

Regarding `O=C(Nc1ccccc1)N[C@H]1C[C@H](C(=O)O)Nc2cc(Cl)cc(Cl)c21`, in test [1], the Potency is > 46 µM (inactive). The Potency result in [2], in [3], in test [5], in test [6] and in test [7] was “inactive” throughout. Also, the activity change, negative = inhibition in test [4] is 6.02% (inactive). The max response in [4] (setting [21]) was -4.62%; in test [4] (setting [22]), 0.745%.

As to `C[C@@H](CC(=O)O)[C@@H](N)C(=O)O`, the Potency in [8] and in test [1] was > 46 µM (inactive) each time. For the same molecule, the Potency entry in test [2], in test [5], in test [6] and in [7] was “inactive” throughout. Also, the activity change, negative = inhibition in test [4] was -3.19% (inactive). The max response in test [4] (setting [21]) was -10.3%; in [4] (setting [22]), -14.3%.

For the molecule `CC[C@H](C)C(=O)O[C@H]1CCC=C2C=C[C@H](C)[C@H](CC[C@@H]3C[C@H](O)CC(=O)O3)[C@H]21`, the Potency was 31.6 µM (active) in test [9], > 46 µM (inactive) in test [8] and > 46 µM (inactive) in test [1]. The Potency entry in [10], in [3], in test [11], in test [6] and in test [7] was “inactive” each time. Besides, the call in test [12] and in [13] was inactive.

In the case of `O=C1CC2(CCCC2)CC(=O)N1CCNC[C@H]1COc2ccccc2O1`, the Potency entry in [2], in test [15], in [5], in test [6] and in [7] was “inactive” throughout. For the same molecule, the Potency in [14] is 0.126 µM (active). Also, the activity change, negative = inhibition in test [4] was -0.603% (inactive). In addition, the figures for the max response in test [4] (setting [21]) and in test [4] (setting [22]) were 16.6% and 17.5%, respectively.

As for `COc1ccc2c(c1)c(CC(=O)N1CCOCC1)c(C)n2C(=O)c1ccc(Cl)cc1`, the activity change, negative = inhibition in test [16] (at 38 µM (top of the series)) was -8.4% (inactive); in test [17] (at 38 µM (top of the series)), 2.03% (inactive). The Potency is 12.6 µM (active) and 25.1 µM (active) in test [9]; > 46 µM (inactive) in test [8]; > 46 µM (inactive) in test [1]; 5.01 µM (active) in [19]. The activity, negative = inhibition in test [18] was -6.17% (inactive). In addition, the Potency entry in test [10], in [2], in test [3], in test [14], in test [20] and in [11] was “inactive” throughout. Besides, the Potency entry in test [5], in test [6] and in test [7] was “inactive” in each case. Further, the molecule was classed as inactive in test [12] and in test [13].

For `C=C1C(=O)O[C@@H]2[C@H]3O[C@]3(C)CC/C=C(\C)CC[C@@H]12`, the Potency result in [6] and in [7] was “inactive” throughout.

`NCCNS(=O)(=O)c1cccc2cnccc12`: the Potency entry in [9], in [10], in test [2], in test [3], in test [11] and in [5] was “inactive” throughout. In addition, the Potency entry in test [6] and in [7] was “inactive” each time. In addition, in test [17] (at 38 µM (top of the series)), the activity change, negative = inhibition was -13.5% (inactive). In addition, the Potency in [8] and in [1] was > 46 µM (inactive) in each case. Besides, the outcome in test [12] and in [13] was inactive.

For `CCCCCC#CCC#CCC#CCC#CCCCC(=O)O`, the activity change, negative = inhibition is -11.4% (inactive) in test [16] (at 17.2 µM (top of the series)) and -2.11% (inactive) in test [17] (at 17.2 µM (top of the series)). For the same molecule, the Potency in test [8] was > 20.6 µM (inactive). The Potency result in test [6] and in test [7] was “inactive” each time.

Consider `Cc1ccc(NC2=CC(=O)c3sc(C)nc3C2=O)cc1`, for which the Potency entry in test [6] and in test [7] was “inactive” each time.

Source of the values: PubChem BioAssay (NCATS).
